# The full list was thinned out, with hits kept by preference.
# CBX7 inh: inhibitors of human CBX7 binding to H3K27me3 peptide | AlphaScreen His6-CBX7 / biotin-H3K27me3 peptide binding; stronger effect = lower value | normalised signal (fraction of DMSO) (concentration not given with the values) | hit rate 1.1% among 66,000 | AID 1224903; in the data active = normalised signal below about 0.5
# Target sequence (O95931 whole entry, looked up): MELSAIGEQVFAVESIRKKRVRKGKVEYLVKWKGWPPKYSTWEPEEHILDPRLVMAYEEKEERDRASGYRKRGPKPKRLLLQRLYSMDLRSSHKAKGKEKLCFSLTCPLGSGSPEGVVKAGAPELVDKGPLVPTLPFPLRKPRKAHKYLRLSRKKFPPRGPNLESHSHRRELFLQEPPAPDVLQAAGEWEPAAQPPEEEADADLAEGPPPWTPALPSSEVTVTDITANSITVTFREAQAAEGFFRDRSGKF
# The depositor's hits bear a star.
SMILES,CBX7 inh
CCCN(CCC)S(=O)(=O)c1ccc(C(=O)Nc2nnc(COC)o2)cc1,0.817
COc1ccc2c(c1)-c1nc(NC(C)=O)sc1CC2,1.04
CCN(c1cccc(C)c1)C(C(=O)NC1CCCC1)c1ccccc1 (stereo not given),0.818
Cc1ccc(NC(=O)CSc2nc3ccc(N)cc3s2)c(C)c1,0.947
CN(c1ccccc1)S(=O)(=O)c1ccc(C(=O)Nc2nnc(-c3ccc(Cl)s3)o2)cc1,0.39*
CC(=O)N1CCc2cc(S(=O)(=O)NCCC(=O)Nc3ccc(Br)cc3C)ccc21,1.07
CCc1ccc(C2CC(=O)Nc3cc(OC)c(OC)cc32)cc1 (stereo not given),0.94
COc1cc(C)c(S(=O)(=O)NCCc2c(C)[nH]c3ccc(F)cc23)cc1C,0.949
Oc1c(C(Nc2ccccn2)c2ccccc2)ccc2cccnc12 (stereo not given),0.0102*
Cc1cccc2nc(-c3ccccn3)c(Nc3ccc(C(C)C)cc3)n12,0.106*
COc1ccc2c(c1)nc(C)n2Cc1ccccc1,0.972
CC(C)CN(CC(C)C)S(=O)(=O)c1ccc(C(=O)Nc2nnc(C3CC3)o2)cc1,0.00617*
O=c1[nH]c2ccc(S(=O)(=O)N3CCc4ccccc43)cc2[nH]c1=O,0.921
CC1CN(S(=O)(=O)c2ccc(C(=O)Nc3nnc(C4CC4)o3)cc2)CC(C)O1 (stereo not given),0.643
COc1ccc(N2Cc3cccc(C(=O)NC4CCCC4)c3C2=O)cc1,1.05
COc1cc(-c2nc3cc(C)ccn3c2N)ccc1O,1.01
COc1cccc(NC(=O)c2n[nH]c(=O)c3ccccc23)c1,1.19
N#Cc1nc(COc2ccc(Cl)cc2)oc1N1CCCCCC1,0.373*
Cc1ccc(-c2csc(NC(=O)C(C)N3C(=O)c4ccccc4C3=O)n2)cc1 (stereo not given),0.832
CC1CCN(S(=O)(=O)c2ccc3c(c2)N(CC(=O)NC2CCCC(C)C2C)C(=O)CS3)CC1 (stereo not given),0.85
O=C(NC1CCCCC1)c1ccc2nc(N3CCOCC3)sc2c1,1
Cc1ccc(Nc2nc(-c3ccccc3)c3cc(Br)ccc3n2)cc1,1.4
CCCN(CCC)S(=O)(=O)c1ccc2c(c1)N(CC(=O)NCCCOC)C(=O)CS2,1.03
CCN(CC)c1ccc(Nc2nc(-c3c(C)nc4ccccn34)cs2)cc1,0.0757*
Cn1cc(CCC(=O)NCc2ccc(F)cc2)c2ccccc21,1.03
SMILES,CBX7 inh
CCn1c(SCC(=O)Nc2cccc(C(F)(F)F)c2)nnc1-c1c[nH]c2ccccc12,1.1
CN(C1CCCCC1)S(=O)(=O)c1ccc(C(=O)Nc2ccc(-c3nc4ccccc4[nH]3)cc2)cc1,1
CCCOc1ccc(C(C)(O)CN2CCOCC2)cc1 (stereo not given),0.983
NCCNC(=O)c1c(O)c2ccccc2oc1=O,0.642
Cn1cc(CC(=O)N2CCC3(CC2)OCCO3)c2ccccc21,1.03
COc1ccc(OCc2nc(C#N)c(N3CCN(c4ccc(OC)cc4)CC3)o2)cc1,0.688
COc1ccc(NC(=O)c2sc3ncn(CC(=O)N4CCCCC4C)c(=O)c3c2C)cc1Cl (stereo not given),1.02
CCOc1ccccc1Nc1nc(-c2c(C)nc3sccn23)cs1,1.02
CC(C)OCCCNC(=O)c1ccc2c(c1)N(Cc1ccccc1F)C(=O)c1ccccc1S2=O (stereo not given),1.06
COc1ccc(-c2nnc(NC(=O)c3ccc(S(=O)(=O)N4CCCC4)cc3)o2)cc1,0.564
Cc1[nH]c2ccc(-c3nnc(SCCc4ccccc4)n3-c3ccccc3)cc2c1C,0.783
Cc1cc2cc(CCNC(=O)Cc3cccc4ccccc34)c(=O)[nH]c2cc1C,0.952
CCOC(=O)c1cnc2c(C)cc(C)cc2c1Nc1ccc(OCC)cc1,1.07
COc1ccccc1N1CCN(Cc2cc(Br)c(O)c3ncccc23)CC1,0.0133*
CCCCN(C)CCNS(=O)(=O)c1cc(Br)cc2c1N(C(C)=O)CC2,1.03
Cc1ccc(C(NC(=O)CCc2ccccc2)c2ccc3cccnc3c2O)cc1 (stereo not given),0.0706*
CCCn1cc(C2CC(=O)N(c3ccc(Br)cc3)C2=O)c2ccccc21 (stereo not given),1.07
N#Cc1c(N2CCN(C(=O)c3ccc([N+](=O)[O-])cc3)CC2)nc(-c2ccccc2)c2c1CCCC2,0.66
CC(=O)c1cccc(Nc2nc(-c3ccccn3)cs2)c1,0.38*
CC1CCN(S(=O)(=O)c2ccc(C(=O)Nc3nnc(C4CC4)o3)cc2)CC1,0.74
COc1cc(-c2nc(-c3cccs3)c(-c3cccs3)[nH]2)ccc1O,0.438*
CCOc1ccc(-c2cc(CCCC(=O)NCc3ccc(F)cc3)no2)cc1,1.09
COc1ccc(OC)c(NC(=O)c2c(NCc3cccs3)sc3c2CCCCC3)c1,0.427*
COc1ccc(C(=O)N2CC(=O)Nc3ccc(C)cc3C2c2ccc(F)cc2)cc1 (stereo not given),0.741
COc1ccccc1OCc1nc(C#N)c(N2CCN(c3ccccc3)CC2)o1,0.516
SMILES,CBX7 inh
Cc1ccccc1Nc1c(-c2ccccn2)nc2cccc(C)n12,0.242*
CCOc1ccc(C(=O)Nc2c(C(=O)c3ccc(Cl)cc3)oc3ccccc23)cc1,1
COc1ccc(CCN2C(=O)C3C4CC(=O)C(c5ccccc54)C3C2=O)cc1OC (stereo not given),1
Cc1ccc(Cn2nnc3c(=O)n(CC(=O)NCc4ccccc4Cl)cnc32)cc1,0.871
COc1cccc(NC(=O)CSc2nnc(Cc3cc(=O)[nH]c(=O)[nH]3)n2-c2ccccc2)c1,1.05
COc1ccccc1OCc1nc2ccccc2n1Cc1ccccc1,1.06
COc1ccccc1C(CCNc1ccc2c(c1)OCO2)c1ccc2c(c1)OCO2 (stereo not given),1.03
Cc1nccc2[nH]c(=O)c(C(=O)NCCCN3CCN(c4ccccc4F)CC3)cc12,0.911
CCCCNC(=O)C1CC(=O)N(CCc2ccccc2)C1 (stereo not given),1
CCc1ccc(-c2csc(Nc3cc(OC)c(Cl)cc3OC)n2)cc1,0.661
COc1ccc(-c2cc3nc(C)c(CCC(=O)NCc4ccc(Cl)cc4)c(C)n3n2)c(OC)c1,1.01
CCOC(=O)C1CCN(C(=O)c2cnn3c(C)c(Cc4cccc(Cl)c4)c(C)nc23)CC1,0.971
COc1cc(OC)cc(-c2nnc(NC(=O)c3ccc(S(=O)(=O)N4CCCCCC4)cc3)o2)c1,0.798
CC(NC(=O)C1CCN(S(=O)(=O)c2cccc3cccnc23)CC1)c1ccccc1 (stereo not given),1.02
OCCNc1ccc2nnc(C(F)(F)F)n2n1,1.03
O=C(Nc1nnc(-c2ccc(F)cc2)o1)c1ccc(S(=O)(=O)N2CCCC2)cc1,0.0134*
Cc1ccccc1Nc1nc(-c2c(C)nc3ccccn23)cs1,0.88
O=C(NC1CCN(Cc2ccccc2)CC1)C1(c2ccccc2)CCCC1,1.06
COc1ccc(OC)c(NC(=O)c2c(NCc3sccc3C)sc3c2CCCC3)c1,0.493*
COc1cccc(-c2nn(C)c3sc(C(=O)Nc4ccc(C(C)C)cc4)cc23)c1,0.965
COc1nc(OC)nc(-n2cnc(NC(=O)Nc3ccc(Cl)cc3)n2)n1,0.245*
NC(=O)CSc1nnc2c(n1)[nH]c1ccccc12,1.02
CCCCCn1c(CNC(=O)C(C)(C)C)nc2ccccc21,1.02

# Compound activity as filed in PubChem BioAssay.
